Results reported in PubChem BioAssay AID1159580 (chemical genetic matrix, 2015).
Values joined by “and” are separate entries in the source; they are usually repeats but may differ in a detail not shown here. Equal entries are not always repeated. The campaign covered roughly 5,500 compounds. About 2,000 (36%) were called active. About 18% were inconclusive and are not listed. Cut-off read from the data, not from the text of the source: active = normalized growth mostly below about 0.91 (no sharp cut-off); inconclusive = no clear call, values can overlap the other calls; inactive = mostly above about 0.92. The list shows a part of the results.

Test: chemical genetic growth profiling, strain panel (AID 1159580);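 note: tested at 20 µM; growth read once vehicle control cultures reached saturation at 30 °C; 1 = growth at the plate median or of vehicle wells; lower values mean less growth of the strain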
Details: S. cerevisiae deletion strains, growth OD

Measured: normalized growth

NC[C@@H]1O[C@H](O[C@@H]2[C@@H](CO)OC(O[C@@H]3[C@@H](O)[C@H](N)C[C@H](N)[C@H]3OC3O[C@H](CN)[C@@H](O)[C@H](O)[C@H]3N)[C@@H]2O)[C@H](N)[C@@H](O)[C@@H]1O (some centres not stated)
inactive: locus YAL013W, strain DEP1, active compounds read low 1 | locus YAL021C, strain ccr4, active compounds read low 1.01 | locus YAL026C, strain drs2, active compounds read low 1.02 | locus YAL030W, strain snc1, active compounds read low 1.02 | locus YBL061C, strain skt5, active compounds read low 1.03 | locus YBR009C, strain hhf1, active compounds read low 1.03 | locus YBR021W, strain FUR4, active compounds read low 0.966 | locus YBR023C, strain chs3, active compounds read low 1.06 | locus YBR171W, strain sec66, active compounds read low 1.04 | locus YBR229C, strain ROT2, active compounds read low 1 | locus YBR231C, strain swc5, active compounds read low 1.01 | locus YBR279W, strain paf1, active compounds read low 1.01 | locus YCL011C, strain gbp2, active compounds read low 1.03 | locus YCL016C, strain dcc1, active compounds read low 1.05 | locus YCL029C, strain bik1, active compounds read low 1.02 | locus YCL061C, strain MRC1, active compounds read low 1.01 | locus YCL069W, strain vba3, active compounds read low 1.02 | locus YCR088W, strain abp1, active compounds read low 1.02 | locus YDL005C, strain med2, active compounds read low 1.01 | locus YDL035C, strain GPR1, active compounds read low 1.01 | locus YDL040C, strain nat1, active compounds read low 1.02 | locus YDL074C, strain BRE1, active compounds read low 1.01 | locus YDL101C, strain DUN1, active compounds read low 1.01 | locus YDL134C, strain PPH21, active compounds read low 1 | locus YDL185W, strain tfp1, active compounds read low 1.01 | locus YDL192W, strain arf1, active compounds read low 1.02 | locus YDR001C, strain nth1, active compounds read low 1.02 | locus YDR069C, strain doa4, active compounds read low 1.03 | locus YDR101C, strain arx1, active compounds read low 1 | locus YDR137W, strain rgp1, active compounds read low 1.06 | locus YDR150W, strain NUM1, active compounds read low 1.01 | locus YDR159W, strain sac3, active compounds read low 0.997 | locus YDR162C, strain NBP2, active compounds read low 1.01 | locus YDR195W, strain ref2 1.01 | locus YDR297W, strain sur2, active compounds read low 1.02 | locus YDR318W, strain mcm21, active compounds read low 1.01 | locus YDR334W, strain swr1, active compounds read low 1.02 | locus YDR335W, strain msn5, active compounds read low 1.02 | locus YDR388W, active compounds read low 1.01 | locus YDR392W, strain spt3, active compounds read low 0.944 | locus YDR502C, strain sam2, active compounds read low 1.03 | locus YEL003W, strain gim4, active compounds read low 1.02 | locus YEL037C, strain rad23, active compounds read low 1.03 | locus YEL061C, strain CIN8 (second series), active compounds read low 1.03 | locus YEL061C, strain CIN8, active compounds read low 1.01 | locus YER015W, strain faa2, active compounds read low 1.03 | locus YER016W, strain bim1, active compounds read low 1.02 | locus YER110C, active compounds read low 1.01 | locus YER111C, strain swi4, active compounds read low 1.02 | locus YER155C, strain BEM2 (second series), active compounds read low 0.973 | locus YER155C, strain BEM2, active compounds read low 1.01 | locus YER167W, strain BCK2, active compounds read low 1.02 | locus YFR010W, strain ubp6, active compounds read low 1.03 | locus YGL078C, strain dbp3, active compounds read low 1.01 | locus YGL086W, strain mad1, active compounds read low 1 | locus YGL167C, strain pmr1, active compounds read low 1.03 | locus YGL173C, strain kem1, active compounds read low 1.03 | locus YGL227W, strain vid30, active compounds read low 1.03 | locus YGL240W, strain doc1, active compounds read low 1 | locus YGL248W, strain PDE1, active compounds read low 1.01 | locus YGL253W, strain hxk2, active compounds read low 1.03 | locus YGR078C, strain PAC10, active compounds read low 1.02 | locus YGR135W, strain pre9, active compounds read low 1.07 | locus YGR229C, strain SMI1, active compounds read low 1 | locus YGR252W, strain gcn5, active compounds read low 0.957 | locus YHR013C, strain ard1, active compounds read low 1.05 | locus YHR027C, strain rpn1, active compounds read low 1.03 | locus YHR030C, strain SLT2, active compounds read low 1.02 and 0.985 | locus YHR079C, strain IRE1 (second series), active compounds read low 1.02 | locus YHR079C, strain IRE1, active compounds read low 0.983 | locus YHR094C, strain hxt1, active compounds read low 1.01 | locus YHR129C, strain ARP1, active compounds read low 1 | locus YHR142W, strain chs7, active compounds read low 1.05 | locus YHR200W, strain rpn10, active compounds read low 1.03 | locus YIL066C, strain RNR3, active compounds read low 1.03 | locus YIL073C, strain SPO22, active compounds read low 1.07 | locus YIL125W, strain kgd1, active compounds read low 1.02 | locus YIR030C, strain dcg1, active compounds read low 1.01 | locus YJL092W, strain hpr5, active compounds read low 1.03 | locus YJL095W, strain BCK1 (second series), active compounds read low 1.03 | locus YJL095W, strain BCK1, active compounds read low 1.02 and 0.991 | locus YJL115W, strain asf1, active compounds read low 1.03 | locus YJL129C, strain trk1, active compounds read low 1.06 | locus YJL134W, strain LCB3, active compounds read low 0.993 | locus YJL154C, strain vps35, active compounds read low 1.02 | locus YJL164C, strain tpk1, active compounds read low 1.01 | locus YJL166W, strain qcr8, active compounds read low 1.04 | locus YJL168C, strain set2, active compounds read low 1.01 | locus YJL187C, strain SWE1 (second series), active compounds read low 1.01 | locus YJL187C, strain SWE1, active compounds read low 1.01 | locus YJR043C, strain POL32, active compounds read low 1.01 | locus YJR066W, strain TOR1, active compounds read low 0.929
